# Screens (PubChem)
# Most compounds without a hit are left out; they make up all but 1.8% or so of the library.
# GSTO1 counter – counter-screen for RBBP9 inhibitors: inhibitors of human GSTO1 | recombinant GSTO1, activity-based probe fluorescence polarization | AID 1974 | P78417 | actives 1.1% (n = 300,000) | inhibition, % at 5.96 µM;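 active = inhibition above the campaign mean inhibition plus 3 SD, cut at about 35% in these data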;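 also: 0% = GSTO1-1 with DMSO and 100% = wells lacking GSTO1-1 enzyme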
# PME-1 inh – blocks human protein phosphatase methylesterase 1. recombinant PME-1, FP-Rh probe fluorescence polarization. actives 0.53% (n = 320,000). inhibition, % at 5.9 µM. AID 2130. Q9Y570;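 active = inhibition above the campaign mean of all compounds plus 3 SD, cut at about 26% in these data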;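 also: competitive labeling of PME-1 active site by serine hydrolase directed probe; 0% = PME-1 with DMSO and 100% = wells lacking PME-1 enzyme; inhibitors block probe labeling so polarization falls and inhibition rises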
# Target sequence (Q9Y570 whole entry, looked up): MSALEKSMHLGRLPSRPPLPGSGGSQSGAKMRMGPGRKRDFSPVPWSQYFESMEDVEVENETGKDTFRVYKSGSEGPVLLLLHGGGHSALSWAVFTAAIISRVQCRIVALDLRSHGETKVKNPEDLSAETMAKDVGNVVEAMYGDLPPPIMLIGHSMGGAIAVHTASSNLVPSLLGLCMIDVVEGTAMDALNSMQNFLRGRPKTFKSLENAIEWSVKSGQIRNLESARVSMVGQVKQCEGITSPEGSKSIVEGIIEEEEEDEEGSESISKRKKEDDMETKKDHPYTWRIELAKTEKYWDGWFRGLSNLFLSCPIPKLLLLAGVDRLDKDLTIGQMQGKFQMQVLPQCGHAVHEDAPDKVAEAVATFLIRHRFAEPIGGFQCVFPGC
# PAD4 inh – PAD4 (human) enzyme inhibition. Q9UM07. recombinant PAD4, RCA probe fluorescence polarization. inhibition, % at 6.36 µM. actives 0.41% (n = 330,000). AID 485272;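 active = percent inhibition above a cutoff equal to the mean of all tested compounds plus 3 SD, cut at about 15% in these data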;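 also: 0% = PAD4 with RCA probe and DMSO and 100% = probe without PAD4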
# LYPLA1 inh – counter-screen for PME1 inhibitors: inhibitors of human LYPLA1; O75608; recombinant LYPLA1, FP-Rh probe fluorescence polarization; inhibition, % at 5.9 µM; actives 0.16% (n = 320,000);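 active = inhibition above the mean of all tested compounds plus 3 SD, set per campaign, cut at about 14% in these data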;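 also: inhibitors block serine hydrolase probe labeling of LYPLA1 so polarization falls; 0% = enzyme with DMSO and 100% = wells lacking LYPLA1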
# Fam108B inh – Fam108B inhibition, counter-screen for RBBP9 inhibitors. recombinant Fam108B, FP-Rh probe fluorescence polarization. inhibition, % at 9.51 µM. actives 0.33% (n = 300,000);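 active = inhibition above the screen mean inhibition plus 3 SD, computed separately per campaign, cut at about 18% in these data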;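 also: inhibitors lower polarization as less probe binds the enzyme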
# LYPLA2 counter – blocks human lysophospholipase 2, a PME1 counter-screen; O95372; recombinant LYPLA2, FP-Rh probe fluorescence polarization; inhibition, % at 5.9 µM; actives 0.38% (n = 320,000);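 active = inhibition above the screen-wide mean plus 3 SD, limit set per campaign, cut at about 26% in these data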;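 also: 0% = LYPLA2 with DMSO and 100% = wells lacking LYPLA2 enzyme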
# Target sequence (O95372 whole entry, looked up): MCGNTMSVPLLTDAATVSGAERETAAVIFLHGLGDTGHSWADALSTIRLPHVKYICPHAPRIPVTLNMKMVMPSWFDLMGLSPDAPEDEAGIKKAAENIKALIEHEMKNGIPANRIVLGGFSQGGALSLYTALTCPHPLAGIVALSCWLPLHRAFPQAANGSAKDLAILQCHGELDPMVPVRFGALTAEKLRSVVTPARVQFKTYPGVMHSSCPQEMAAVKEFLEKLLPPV
# Fam108b inh conf – confirmation of mouse Fam108b serine hydrolase inhibitors. shares compounds with Fam108B inh. recombinant Fam108b, FP-Rh probe fluorescence polarization. inhibition, % at 9.51 µM. actives 44% (n = 930);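 active = inhibition above a limit from the primary screen, the mean over all compounds plus 3 SD, cut at about 19% in these data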;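 also: 0% = median of active Fam108b wells and 100% = catalytically dead S170A mutant; inhibitors free the probe so polarization falls as inhibition rises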
# Fam108b inh – mouse ABHD17B inhibition. actives 44% (n = 260). inhibition, % at 20 µM. shares compounds with Fam108B inh. recombinant Fam108b, gel-based ABPP, fluorophosphonate probe; in the data active = inhibition above about 40%
# GSTO1 confirm – GSTO1 (human) inhibition, confirmation; shares compounds with GSTO1 counter; recombinant GSTO1, probe fluorescence polarization; inhibition, % at 5.96 µM; actives 54% (n = 2,400); AID 2176;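 active = inhibition above the primary screen's cutoff, its mean inhibition plus 3 SD, cut at about 35% in these data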;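 also: loss of polarization as inhibitors block binding of rhodamine sulfonate ester activity probe; 0% = GSTO1 with DMSO and 100% = wells lacking GSTO1 enzyme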
# LYPLA1 conf – counter-screen for PME1 inhibitors: confirmation of human LYPLA1 inhibitors | actives 69% (n = 480) | inhibition, % at 5.9 µM | shares compounds with LYPLA1 inh | recombinant LYPLA1, FP-Rh probe fluorescence polarization;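 active = mean inhibition across replicates above the hit cutoff set in the primary screen, cut at about 15% in these data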;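 also: loss of FP-Rh probe labeling of LYPLA1 seen as lower polarization; 0% = LYPLA1 with DMSO and 100% = wells lacking LYPLA1 enzyme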
# LYPLA2 confirm – counter-screen for PME1 inhibitors: confirmation of human LYPLA2 inhibitors. recombinant LYPLA2, FP-Rh probe fluorescence polarization. inhibition, % at 5.9 µM. shares compounds with LYPLA2 counter. AID 2232. actives 72% (n = 1,100);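 active = mean inhibition across replicates above the hit cutoff set in the primary screen, cut at about 26% in these data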;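 also: blocked labeling of the enzyme by serine hydrolase FP-Rh probe lowers polarization; 0% = enzyme with DMSO and 100% = wells lacking LYPLA2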
# PAD4 FP conf – confirmation of human PAD4 inhibitors. shares compounds with PAD4 inh. recombinant PAD4, RCA probe fluorescence polarization. inhibition, % at 6.36 µM. actives 28% (n = 1,200). AID 488796;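 active = mean inhibition across replicates above the hit cutoff set by the earlier primary screen, cut at about 15% in these data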;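 also: inhibitors block active-site labeling by the probe so polarization falls; 0% = PAD4 with probe and DMSO and 100% = probe without PAD4 enzyme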
# Numbers without * were called inactive; x = not tested or not shown; + = active, no number.
SMILES,GSTO1 counter,PME-1 inh,PAD4 inh,LYPLA1 inh,Fam108B inh,LYPLA2 counter,GSTO1 confirm,others
CC1=NN(c2ccccc2)C(=O)/C1=C\c1cn(CCC#N)nc1-c1ccc(Cl)cc1,53*,-4,19*,-1,0,1,10,PAD4 FP conf=6
CCn1c(CSc2nnc(-c3cccnc3)n2-c2ccccc2C)nc2cc(C(=O)O)ccc21,69*,76*,53*,77*,69*,80*,59*,Fam108b inh conf=90*;Fam108b inh=0;LYPLA1 conf=72*;LYPLA2 confirm=72*
CC(C)(C)OC(=O)C[C@H]1C/C=C\C[C@H](CC(=O)NCCO)C(=O)NC[C@H](c2ccccc2)OC1=O,x,x,1,x,x,x,x,
Cc1cc(C)nc(SCc2nnc(SCC(=O)Nc3nc(-c4ccccc4)cs3)n2C)n1,19,0,2,0,0,1,x,
COC(=O)/C(C#N)=C/c1ccc(N2CCOCC2)c([N+](=O)[O-])c1,15,-2,2,-3,1,-1,x,
O=c1ccc2c(-c3ccccc3)c3ccc(O)cc3oc-2c1,-3,5,29*,46*,26*,41*,x,Fam108b inh conf=42*;Fam108b inh=25;LYPLA1 conf=33*;LYPLA2 confirm=29*;PAD4 FP conf=63*
Cc1c2cc(O)c(=O)cc-2oc2cc(O)c(O)cc12,96*,113*,65*,95*,114*,108*,107*,Fam108b inh conf=138*;Fam108b inh=0;LYPLA1 conf=94*;LYPLA2 confirm=102*
CCc1ccc(S(=O)(=O)/N=C2/C=C(Sc3ncn[nH]3)C(=O)c3ccccc32)cc1,83*,37*,37*,2,54*,40*,89*,Fam108b inh conf=57*;LYPLA2 confirm=47*;PAD4 FP conf=22*
CC(C)(C)OC(=O)NCCCCCc1nnc(SCc2c(F)cccc2Cl)o1,7,-13,-2,25*,2,40*,x,LYPLA1 conf=41*;LYPLA2 confirm=44*
CCN(CC(=O)N1CCCC1)S(=O)(=O)c1cc(C)ccc1OC,2,-5,2,-2,-5,1,x,
COc1ccc(CCNC(=O)C2CC(c3ccccc3[N+](=O)[O-])=NO2)cc1 (stereo not drawn),16,5,0,-1,6,4,x,
N#CCN(CC#N)C(=O)C1c2ccccc2Oc2ccccc21,19,77*,56*,87*,91*,105*,x,Fam108b inh conf=-9;LYPLA1 conf=2;LYPLA2 confirm=0;PAD4 FP conf=2
O=C1C(CSCc2ccccc2)NC(=S)N1c1ccccc1 (stereo not drawn),7,89*,-3,29*,71*,50*,x,Fam108b inh conf=3;LYPLA1 conf=1;LYPLA2 confirm=-3
O=C(Cn1ncc(Cl)c(Cl)c1=O)c1ccc(Cl)cc1,18,5,5,-2,1,11,x,
NC(=O)c1cc(S(=O)(=O)N2CCN(c3ccc([N+](=O)[O-])cc3)CC2)cs1,-4,11,4,2,-1,6,x,
CCCCNc1c2c3c(cccc3n(C)c1=O)C(=O)c1ccccc1-2,44*,75*,90*,42*,45*,54*,34,Fam108b inh conf=49*;Fam108b inh=25;LYPLA1 conf=39*;LYPLA2 confirm=37*;PAD4 FP conf=81*
O=C1C=C(N2CCCCC2)c2ccccc2C1=O,91*,40*,65*,40*,69*,27*,88*,Fam108b inh conf=82*;Fam108b inh=0;LYPLA1 conf=37*;LYPLA2 confirm=32*;PAD4 FP conf=61*
COc1cc2c(cc1OC)C(CSc1ccccc1C(=O)O)=NC(C)(C)C2,9,2,7,1,2,0,x,
Cn1c(=O)cc2c3c(c(N4CCCCC4)ccc31)C(=O)c1ccccc1-2,39*,40*,70*,28*,24*,38*,24,Fam108b inh conf=19*;LYPLA1 conf=20*;LYPLA2 confirm=28*;PAD4 FP conf=37*
O=C(CN1C(=O)S/C(=C\c2cc(Cl)c(O)c(Cl)c2)C1=O)Nc1ccccc1,27,23,2,7,23*,92*,x,Fam108b inh conf=19*;LYPLA2 confirm=82*
CCCN(C(=O)Cn1ncc2c([nH]c3ccccc32)c1=O)c1ccccc1C,-1,0,0,1,-2,3,x,
Cc1cc(=O)n(CCCc2ccccc2)[nH]1,42*,0,29*,-3,-4,-3,8,PAD4 FP conf=-5
Cc1ccsc1C=Nc1ccc(O)cc1,92*,55*,30*,38*,42*,40*,37*,Fam108b inh conf=4;LYPLA1 conf=6;LYPLA2 confirm=-1;PAD4 FP conf=-5
CCCC(=Nc1ccc(N)cc1)C1=C(O)C(C(=O)OC)C(C)(C)CC1=O (stereo not drawn),88*,34*,67*,15*,16,28*,8,LYPLA1 conf=2;LYPLA2 confirm=5;PAD4 FP conf=1
O=C(O)CCNc1ccc(NCCC(=O)O)c2c1C(=O)c1ccccc1C2=O,18,27*,22*,9,36*,24,x,Fam108b inh conf=26*;PAD4 FP conf=11
SMILES,GSTO1 counter,PME-1 inh,PAD4 inh,LYPLA1 inh,Fam108B inh,LYPLA2 counter,GSTO1 confirm,others
Cc1c(C(=O)Nc2cc(F)cc(F)c2)cnn1-c1ccccc1,-5,-10,-1,-2,-2,-7,x,
CC(=O)Oc1ccc2oc(/C=C/N(C)C)c([N+](=O)[O-])c2c1,-2,-4,-5,0,-1,3,x,
CCOc1ccc2nc3cc(NCc4ccc(OC)cc4)ccc3c(N)c2c1,50*,5,-7,19*,24*,37*,32,Fam108b inh conf=-8;LYPLA1 conf=-9;LYPLA2 confirm=-25
CCNc1ccccc1CP(=O)(c1ccccc1)c1ccccc1O (stereo not drawn),87*,70*,11,51*,25*,64*,4,Fam108b inh conf=10;LYPLA1 conf=2;LYPLA2 confirm=5
CCOC(=O)Cc1csc(NC(=O)Cn2cnc3c2c(=O)n(C)c(=O)n3C)n1,6,-6,3,-1,-2,7,x,
CCc1ccc(CNc2ccc(O)cc2)cc1,86*,38*,15*,6,37*,13,4,Fam108b inh conf=14;PAD4 FP conf=3
CCOc1ccc(NC(=O)c2ccc(Cl)c(NC(=O)c3ccco3)c2)cc1,-5,-4,5,-1,-3,-1,x,
O=S(=O)(Nc1cc2nc3ccccc3nc2n1Cc1ccccc1)c1ccc(Cl)cc1,73*,53*,72*,54*,43*,57*,92*,Fam108b inh conf=64*;Fam108b inh=20;LYPLA1 conf=45*;LYPLA2 confirm=93*
COc1cccc(C(C[N+](=O)[O-])c2c(C)[nH]n(-c3ccccc3)c2=O)c1 (stereo not drawn),81*,6,35*,3,4,2,4,PAD4 FP conf=-1
CCCN(CCC)C(=O)C1CCCN1S(=O)(=O)c1cccc2nsnc12 (stereo not drawn),-1,-7,1,0,0,-3,x,
Clc1cccc(CN2CCN(c3nc4nonc4nc3NC3CC3)CC2)c1,5,5,-3,-3,3,5,x,
COc1ccc2c(c1)C(=NNc1ccc(C(=O)O)cc1)c1cc(OC)ccc1-2,7,-34,-3,28*,30*,37*,x,Fam108b inh conf=30*;Fam108b inh=0;LYPLA1 conf=19*;LYPLA2 confirm=18
